Records with an inconclusive call do not appear. The source made the active and inactive calls. Unless noted, calls come from the whole dose curve; as a rule, active = well fitted curve in the direction sought with a large enough effect in the repeat runs; inconclusive = weak or mixed curves; inactive = no such curve, though single readings can be large; an effect the other way counts as inactive or inconclusive.

Drawing on PubChem BioAssay (Tox21), this text covers Potency and outcome for eight molecules.

A short description of assay [1]: A CellTox Green Cytotoxicity Assay to monitor cytotoxicity in HepG2 cells - 0 hour (AID 1224882). Note: nearly all actives have a fitted effect of over 35% in size. The method, boiled down:
(§1)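 Continuous culture of HepG2 cells with a membrane-impermeant DNA dye; rising fluorescence marks dead cells. Compound exposure lasted up to 40 h at 37 C, with reads every 8 h from 0 h.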

Assay [2] in a line: A CellTox Green Cytotoxicity Assay to monitor cytotoxicity in HepG2 cells - 32 hour (AID 1224883). Note: nearly all actives have a fitted effect of over 50% in size. In outline: as §1
The nature of assay [3]: qHTS RealTime-Glo MT Cell Viability Assay in HepG2 cells - 16 hour (AID 1224885). Note: nearly all actives have a fitted effect of over 50% in size. In outline: (§2)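 HepG2 suspension premixed with RealTime-Glo reagents is plated at 600 cells per well and left 5 h at 37 C/5% CO2. Compounds in DMSO then go in, and bioluminescence reflecting viable cell number is recorded over 40 h.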
A general note: Quantitative high-throughput screening tests each substance at several concentrations.

Assay [4] in a line: qHTS RealTime-Glo MT Cell Viability Assay in HEK293 cells - 8 hour (AID 1224887). Note: top concentration of the series differs between compounds; nearly all actives have a fitted effect of over 50% in size. In outline: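 qHTS format; HEK293 cells with NanoLuc/prosubstrate reagent, 37 C/5% CO2 for 5 h pre-dosing; compounds 23 nL in DMSO; luminescence at each time point reflects viable cells.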
Assay [5] in a line: A CellTox Green Cytotoxicity Assay to monitor cytotoxicity in HEK293 cells - 16 hour (AID 1224888). Note: nearly all actives have a fitted effect of over 35% in size. In outline:
(§3)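 Each value comes from one timepoint of a single continuous run in which HEK293 cells with CellTox Green were exposed to compound for up to 40 h at 37 C, dye fluorescence rising with cell death.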

Assay [6] is described as follows: qHTS RealTime-Glo MT Cell Viability Assay in HepG2 cells - 0 hour (AID 1224889). Note: nearly all actives have a fitted effect of over 50% in size. In outline: as §2
The nature of assay [7]: A CellTox Green Cytotoxicity Assay to monitor cytotoxicity in HepG2 cells - 8 hour (AID 1224890). Note: nearly all actives have a fitted effect of over 45% in size. In outline: as §1
Assay [8] in a line: qHTS assay to identify small molecule antagonists of the androgen receptor (AR) signaling pathway using the MDA cell line in the presence of 0.5 nM R1881 - cell viability counter screen (AID 1259242). Note: nearly all actives have a fitted effect of over 45% in size. The method, boiled down:
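Fluorescence from CellTiter-Fluor, which reports protease activity of live cells, was read 30 min after reagent addition to MDA-kb2 cells that had been incubated 16 hr with compound and 0.5 nM R1881.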

Assay [9] has as its target Androgen receptor (Homo sapiens) (UniProt P10275). Briefly: qHTS assay to identify small molecule antagonists of the androgen receptor (AR) signaling pathway using the MDA cell line in the presence of 0.5 nM R1881 (AID 1259243). Note: nearly all actives have a fitted effect of over 50% in size. Note: potency is the fitted concentration of half-maximal effect. The method, boiled down:
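Inhibition of R1881 (0.5 nM final) induced reporter signal was measured in human MDA-kb2 cells; note the MMTV promoter also responds to GR. Exposure lasted 16 hr at 37C.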

For assay [10], the target named is Estrogen receptor (Homo sapiens) (UniProt P03372). Briefly: qHTS assay to identify small molecule antagonists of the estrogen receptor alpha (ER-alpha) signaling pathway using the BG1 cell line in the presence of 0.1 nM 17-beta-estradiol (AID 1259244). Note: nearly all actives have a fitted effect of over 50% in size. Note: potency is the fitted concentration of half-maximal effect. In outline:
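Quantitative high-throughput screen in VM7Luc4E2 cells: compound plus 0.1 nM E2 (final), 22 h, 37C, 5% CO2; ONE-Glo added, 30 min room temperature, luminescence measured.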

Assay [11] in a line: qHTS assay to identify small molecule HDAC inhibitors (AID 1259364). Note: top concentration of the series differs between compounds; nearly all actives have a fitted effect of over 45% in size. The method, boiled down: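 Endogenous HDAC class I/II activity was measured in wild-type HCT-116 cells by HDAC-Glo luminescence after 2 h compound treatment.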
Assay [12] is described as follows: qHTS assay to identify small molecule HDAC inhibitors - cell viability counter screen (AID 1259365). The method, boiled down: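 Following a 2hr exposure of overnight-plated wild-type HCT-116 cells to DMSO-delivered compounds, CellTiter-Glo was added and luminescence recorded after 30min at room temperature.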
Assay [13] in a line: qHTS assay to identify small molecule agonists of the sonic hedgehog signaling (Shh) pathway - cell viability counter screen (AID 1259366). Note: nearly all actives have a fitted effect of over 50% in size. In outline:
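After a 4hr attachment at 37C, NIH/3T3 cells bearing an integrated Gli1-driven luciferase reporter were dosed with compounds. Treatment lasted 24hr, with the final hour including CellTiter-Fluor for a fluorescence viability measurement.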

Assay [14] in a line: qHTS assay to identify small molecule antagonists of the sonic hedgehog signaling (Shh) pathway - cell viability counter screen (AID 1259367). Note: nearly all actives have a fitted effect of over 55% in size. Note: potency is the fitted concentration of half-maximal effect. The method, boiled down: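 Seed 3T3 Gli1-Luc cells at 2,000 per well; incubate 4 hr; add compound in DMSO, then conditioned medium; incubate at 37C with 5% CO2; add CellTiter-Fluor after 23 hr; read fluorescence 1 hr later.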
Assay [15] can be described thus: qHTS assay to identify small molecule agonists of the sonic hedgehog signaling (Shh) pathway (AID 1259368; calls by dose curve;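 note: NIH/3T3-derived 3T3Gli1-Luc cells carrying a stable Gli1-driven firefly luciferase reporter; series mostly up to about 92 µM; nearly all actives have a fitted effect of over 15% in size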). The method, boiled down: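 Luminescent signal was taken as a measure of Gli1-controlled luciferase expression in stably transfected NIH/3T3-derived cells that had been treated for 24 hr with compounds delivered in DMSO.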
Assay [16] is described as follows: qHTS assay to identify small molecule antagonists of the sonic hedgehog signaling (Shh) pathway (AID 1259369; calls by dose curve; note: nearly all actives have a fitted effect of over 45% in size; note: potency is the fitted concentration of half-maximal effect). In outline:
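Screening used 3T3Gli1-Luc cells at 2,000 per well, compounds delivered in DMSO, and conditioned medium as agonist stimulus; plates incubated 24hr at 37 C and 5% CO2 before a 30min luciferase step.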

A short description of assay [17]: A CellTox Green Cytotoxicity Assay to monitor cytotoxicity in HEK293 cells - 8 hour (AID 1224884). Note: nearly all actives have a fitted effect of over 35% in size. In outline: as §3
Assay [18] in a line: qHTS RealTime-Glo MT Cell Viability Assay in HEK293 cells - 24 hour (AID 1224886). The method, boiled down:
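Reads taken at 0, 8, 16, 24, 32 and 40 h from the same wells. HEK293 cells (600/well) carried RealTime-Glo reagents from seeding, with compound added after a 5 h settle at 37 C.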

The nature of assay [19]: qHTS assay to identify small molecule antagonists of the estrogen receptor alpha (ER-alpha) signaling pathway using the BG1 cell line in the presence of 0.1 nM 17-beta-estradiol - cell viability counter screen (AID 1259241). Note: nearly all actives have a fitted effect of over 40% in size. In outline: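 Measures cytotoxicity alongside the ER-alpha antagonist readout: VM7Luc4E2 cells, charcoal-stripped serum, 0.1 nM 17beta-estradiol final, 22 hr compound incubation at 37C, CellTiter-Fluor fluorescence.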

Assay [20] is described as follows: qHTS assay to identify small molecule phospholipidosis (PLD) inducers (AID 1259344; active = well fitted curve in the direction sought with a large enough effect; an effect the other way counts as inactive or inconclusive). In outline:
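Quantitative HTS in HepG2: compound plus LipidTOX Red dye for 24 h, paraformaldehyde fixation with Hoechst 33342, widefield high-content imaging; amiodarone as positive and DMSO as negative control.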

Chain of Estrogen receptor (Homo sapiens) (P03372 whole entry, looked up): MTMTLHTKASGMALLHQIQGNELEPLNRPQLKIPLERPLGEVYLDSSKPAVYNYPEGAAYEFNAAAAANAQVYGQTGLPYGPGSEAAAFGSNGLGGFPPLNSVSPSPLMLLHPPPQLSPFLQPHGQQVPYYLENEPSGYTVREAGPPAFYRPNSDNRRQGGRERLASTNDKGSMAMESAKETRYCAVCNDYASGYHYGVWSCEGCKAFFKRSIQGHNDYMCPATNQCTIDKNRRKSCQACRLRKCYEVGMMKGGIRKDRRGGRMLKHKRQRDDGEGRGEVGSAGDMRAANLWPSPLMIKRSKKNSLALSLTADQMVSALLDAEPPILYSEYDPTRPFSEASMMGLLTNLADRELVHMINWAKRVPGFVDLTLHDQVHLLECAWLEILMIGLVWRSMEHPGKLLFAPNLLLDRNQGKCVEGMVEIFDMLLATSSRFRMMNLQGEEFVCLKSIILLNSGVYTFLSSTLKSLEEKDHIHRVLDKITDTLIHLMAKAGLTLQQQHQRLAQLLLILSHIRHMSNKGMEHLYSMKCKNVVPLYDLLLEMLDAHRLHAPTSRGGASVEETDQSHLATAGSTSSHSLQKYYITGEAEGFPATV
Chain of Androgen receptor (Homo sapiens) (P10275 whole entry, looked up): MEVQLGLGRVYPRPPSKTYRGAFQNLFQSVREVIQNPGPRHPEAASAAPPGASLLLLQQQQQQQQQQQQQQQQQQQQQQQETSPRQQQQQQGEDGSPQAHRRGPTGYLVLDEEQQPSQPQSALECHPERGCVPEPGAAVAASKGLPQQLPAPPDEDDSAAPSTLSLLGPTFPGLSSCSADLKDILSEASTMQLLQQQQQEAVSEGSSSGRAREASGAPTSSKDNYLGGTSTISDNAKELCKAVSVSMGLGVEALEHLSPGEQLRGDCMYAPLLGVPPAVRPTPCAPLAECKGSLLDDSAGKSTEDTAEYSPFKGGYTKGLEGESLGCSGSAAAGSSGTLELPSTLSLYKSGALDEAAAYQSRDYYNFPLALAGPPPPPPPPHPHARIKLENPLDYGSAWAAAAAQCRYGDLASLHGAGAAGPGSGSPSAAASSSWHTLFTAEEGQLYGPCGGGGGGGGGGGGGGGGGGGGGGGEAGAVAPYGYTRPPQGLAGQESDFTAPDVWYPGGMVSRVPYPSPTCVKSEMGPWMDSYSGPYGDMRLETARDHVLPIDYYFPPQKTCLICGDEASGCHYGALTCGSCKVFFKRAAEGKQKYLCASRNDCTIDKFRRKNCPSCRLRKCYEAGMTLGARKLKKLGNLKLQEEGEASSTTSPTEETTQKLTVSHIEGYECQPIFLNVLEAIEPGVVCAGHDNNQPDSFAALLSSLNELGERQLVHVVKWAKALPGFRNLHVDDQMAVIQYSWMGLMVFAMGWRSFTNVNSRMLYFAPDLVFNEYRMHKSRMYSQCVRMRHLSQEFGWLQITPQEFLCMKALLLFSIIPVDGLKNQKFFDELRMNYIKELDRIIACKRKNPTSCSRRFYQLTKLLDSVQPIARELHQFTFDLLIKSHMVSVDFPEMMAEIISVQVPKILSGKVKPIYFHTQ

For the molecule `CC(=O)SCc1ccco1`, the Potency result in [1], in [2], in assay [3], in assay [4], in [5] and in [6] was “inactive” in each case. Also, the Potency result in assay [7], in [8], in assay [9], in [10], in assay [11] and in assay [13] was “inactive” throughout. Also, the Potency entry in [14] and in assay [16] was “inactive” throughout. The molecule was called inactive in assay [12] and in [15].
Turning to `O=[N+]([O-])c1cc[n+]([O-])cc1`, the Potency result in assay [1], in assay [2], in assay [17], in assay [18], in [4] and in [5] was “inactive” in each case. The Potency result in assay [6], in assay [7], in assay [8] and in assay [11] was “inactive” each time. In addition, the Potency in [9] is 54.5 µM (active); in assay [10] it was 54.5 µM (active); in [14] it was 61.1 µM (active); in [16], 30.6 µM (active). Besides, the outcome in assay [12] and in [15] was inactive.
As to `Cc1ccc(C(=O)C(C)CN2CCCCC2)cc1` (stereo unspecified), the Potency result in assay [1], in assay [2], in [3], in assay [18], in [4] and in [5] was “inactive” each time. The Potency entry in assay [6], in assay [7], in assay [19], in assay [8], in [10] and in [20] was “inactive” throughout. The Potency entry in assay [11], in assay [14] and in [16] was “inactive” throughout. Further, the outcome in assay [12] and in assay [15] was inactive.
Take `O=C(O)C1CCC(C(=O)O)CC1` (stereo unspecified): the Potency entry in assay [1], in assay [2], in [3], in [18], in assay [4] and in assay [5] was “inactive” each time. Also, the Potency entry in assay [6], in assay [7], in assay [19], in assay [8], in assay [10] and in assay [11] was “inactive” in each case. Besides, the Potency entry in assay [13], in assay [14] and in [16] was “inactive” in each case. Besides, the call in [12] and in [15] was inactive.
Take `C1=Cc2ccccc2C1`: the Potency result in [1], in assay [2], in [3], in assay [18], in assay [4] and in assay [5] was “inactive” each time. The Potency result in assay [6], in assay [7], in assay [19], in [8], in assay [10] and in [11] was “inactive” throughout. For the same molecule, the Potency result in [13], in [14] and in assay [16] was “inactive” throughout. In addition, the result in assay [12] and in assay [15] was inactive.
On to `COCCOCCOCCOCCOC`, for which the Potency result in assay [1], in [2], in assay [3], in assay [18], in assay [4] and in [5] was “inactive” each time. The Potency result in assay [6], in assay [7], in [8], in [9], in assay [10] and in assay [11] was “inactive” throughout. For the same molecule, the Potency result in assay [13], in [14] and in [16] was “inactive” in each case. The call in [12] and in assay [15] was inactive.
`CN(c1nccc(=O)[nH]1)C1CCN(c2nc3ccccc3n2Cc2ccc(F)cc2)CC1`: the Potency result in assay [1], in assay [2], in assay [17], in [5], in assay [6] and in assay [7] was “inactive” each time. For the same molecule, the Potency result in assay [19], in assay [8], in [10], in assay [20], in assay [11] and in assay [13] was “inactive” each time. For the same molecule, the Potency result in [14] and in [16] was “inactive” each time. The outcome in assay [12] and in assay [15] was inactive.
For the molecule `C#CCOC(=O)[C@@H](C)Oc1ccc(Oc2ncc(Cl)cc2F)cc1`, the Potency result in assay [1], in assay [2], in assay [3], in assay [18], in [5] and in [6] was “inactive” in each case. For the same molecule, the Potency result in assay [7], in [8], in assay [10], in assay [11], in [13] and in assay [14] was “inactive” each time. Further, the Potency result in assay [16] was “inactive”. Also, the call in assay [12] and in assay [15] was inactive.
